For 100 compounds, Potency results are on record in PubChem BioAssay AID1345083 (National Center for Advancing Translational Sciences (NCATS), 2018).

The campaign covered roughly 94,000 compounds. About 6,200 (6.6%) were called active. Entries that show only a call come without a potency. Not shown: some 31% with an inconclusive outcome. Calls follow the shape of the dose curve; as a rule, active = well fitted inhibition curve with a large enough effect; inconclusive = small, poorly fitted or top-dose-only effect; inactive = flat fitted curve, though single readings scatter. Only a selection was taken, and actives are over-represented in it overall.
Potency is read from the fitted curve at half-maximal effect.

The experiment can be described thus: Cytotoxic Profiling in HEK 293 Cell Line of Diverse Libraries Using Quantitative High-Throughput Screening. Also: nearly all actives have a fitted effect of over 60% in size. The note with it: HEK 293 viability, ATP luminescence (CellTiter-Glo), 48-72 h; series mostly up to 115 µM. An outline of the steps:
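Pintool-delivered compounds were incubated with HEK 293 cells (250 cells/well) at 37 degree Celsius for 48 or 72 hr. ATP-dependent luminescence (CellTiter-Glo) then reported remaining viable cells.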
(In general: ATP-based viability assays read luminescence as a measure of living cells.)
In the case of `Cc1cc(C)n(CC(=O)N2CCC3(CC2)NCCc2c3[nH]c3ccccc23)n1`, the Potency entry is “inactive”.
For `CCC(C)NC(=O)N1CCC(CCOC)(NS(C)(=O)=O)CC1` (stereo not given), the Potency result was “inactive”.
The figure for `O=C(NCc1cnn(Cc2ccccc2)c1)c1ccc2oc(-c3cccc(F)c3)nc2c1` is 7.08 µM (active).
`Cc1ccc(CC(=O)N2CCC(Cc3nc(-c4cnccn4)no3)CC2)cc1`: the Potency result is “inactive”.
On to `CCN(C(=O)CCC(=O)N1CCc2c(c(-c3nncn3CC)nn2C)C1)c1ccccc1`, for which the Potency entry is “inactive”.
Take `COc1ccc(CN2CCC3(CC(C(C)C)=NO3)C2)cc1` (stereo not given): the Potency entry was “inactive”.
For `Fc1ccccc1-c1n[nH]c2c1CN(Cc1cccc3c1OCO3)CC2`, the Potency is 44.7 µM (active).
As to `O=C1CN(C(=O)c2ccc(-n3cccn3)cc2)CC(OCc2ccccc2)CN1Cc1cccnc1` (stereo not given), the Potency result was “inactive”.
For the compound `COC[C@@H]1CN(C(=O)Cn2cc(C)cn2)C[C@H]1c1ccccn1`, the Potency result was “inactive”.
With `Cc1ccc(Cl)cc1NC(=O)CN1C(=O)NC(c2ccc(Cl)cc2)C2=C1COC2=O` (stereo not given) the figure was 12.6 µM (active); with `CC(C)CC(=O)N1CCCN(c2nnc3ccccn23)CC1`, “inactive”; with `COc1ccc(C(=O)N[C@@H]2CCC[C@@H]2C(=O)NCc2ccc3c(c2)OCO3)cc1`, “inactive”.
Regarding `O=C(c1ccc(Cl)cc1Cl)N1CCC(c2nnc3n2C(C(=O)N2CCN(c4ncccn4)CC2)CC3)CC1` (stereo not given), the Potency result is “inactive”.
With `O=C(NCC1CCOCC1)c1ccc2[nH]ccc2c1` the entry was “inactive”; with `O=C(Cn1ccn2nc(-c3ccc(F)cc3)c(CO)c2c1=O)Nc1ccc(F)cc1F`, “inactive”; with `O=C(NC[C@H]1O[C@@H](CO)[C@@H](O)[C@H]1N1CCN(c2ccccc2)CC1)c1ccccc1Cl`, “inactive”.
The figure for `O=C(NCc1ccccc1)[C@@H]1Cc2nc[nH]c2CN1Cc1cccc(OC(F)(F)F)c1` is 70.8 µM (active).
`CNC(=O)c1cc(C)nc2onc(C3CCN(C(=O)c4ccc(C)cc4)CC3)c12`: the Potency entry was “inactive”.
Take `O=C(Nc1cccc(C(F)(F)F)c1)O[C@@H]1CO[C@H]2[C@@H]1OC[C@@H]2Nc1nccc(-c2ccc3c(c2)OCO3)n1`: the Potency was 50.1 µM (active).
Regarding `CCn1cc(C(=O)N2C[C@@H](COCC3CC3)[C@H](c3ccccn3)C2)cn1`, the Potency result was “inactive”.
For the compound `COc1ccc(C)cc1NC(=O)CN1C(=O)NC(c2ccccc2Cl)C2=C1COC2=O` (stereo not given), the Potency result was “inactive”.
Take `COC(=O)N1CCC2(CC1)C(=NC1CCCC1)NC(=O)N2c1cc(F)cc(F)c1`: the Potency entry is “inactive”.
In the case of `COc1ccccc1-c1cc(C(=O)NCc2cnn(C)c2)c2c(c1)N(C)CCO2`, the Potency result was “inactive”.
Take `CNC(=O)c1cc(C)nc2onc(C3CCCN3C(=O)Cc3ccc(F)cc3)c12` (stereo not given): the Potency result is “inactive”.
For `O=C(O)c1cccc(-c2ccccn2)c1`, the Potency entry is “inactive”.
Turning to `NC(=O)CCNC(=O)C1=C[C@@H](NC(=O)Nc2ccccc2Br)[C@@H](O)[C@H](O)C1`, the Potency result was “inactive”.
With `Cc1cccc(S(=O)(=O)N2CCC(n3cnnc3C(C)C)CC2)c1`, the Potency entry is “inactive”.
Take `Cc1cnc(C(=O)N2CC[C@H](CO)[C@H](N(C)C)C2)cn1`: the Potency result is “inactive”.
Regarding `O=C1CCN(Cc2ccc3c(c2)CCO3)CCOCCN1`, the Potency entry is “inactive”.
For the compound `CS(=O)(=O)c1ccc(N2CCN(C(=O)[C@H]3CC[C@@H](N)C3)CC2)c(F)c1`, the Potency entry is “inactive”.
As to `O=C(C1CCCN(Cc2cccc(-c3ccc(F)cc3F)c2)C1)N1CCCCC1` (stereo not given), the Potency is 31.6 µM (active).
On to `Cc1csc(CCNC(=O)C[C@H]2NC(=O)c3ccccc3NC2=O)n1`, for which the Potency entry was “inactive”.
Consider `COc1cccc(CN2CCN(C(=O)c3cnc4ccccn4c3=O)CC2=O)c1`, for which the Potency result was “inactive”.
Take `COc1ccc(-c2nc(C(C)C)nc3c2CCN(C(=O)Cc2ccccn2)CC3)cc1`: the Potency result was “inactive”.
With `CC(C)CN1CC2(CCN(C(=O)c3conc3-c3ccccc3)CC2)CC1=O` the entry was “inactive”.
On to `Cn1nccc1C(=O)NC1CCCN(c2cc(N3CCCC3)ncn2)C1` (stereo not given), for which the Potency entry is “inactive”.
In the case of `COc1ccccc1-c1cnc(Nc2ccncc2)c2c1CCO2`, the Potency is 63.1 µM (active).
As to `COc1ccc(-c2noc(-c3nnn4c3COC(c3ccc(OC)cc3)C4)n2)cc1` (stereo not given), the Potency entry was “inactive”.
Turning to `Cc1noc(C)c1[S+](=O)([O-])N1CCn2c(nnc2-c2ccccc2)C1`, the Potency result is “inactive”.
Take `c1c[nH]c(CNC[C@H]2Cn3ccnc3CO2)n1`: the Potency entry is “inactive”.
For `CCC(C)NC(=O)Cc1csc2nc(C)c(-c3cc(C)n(-c4ccc(C(C)C)cc4)n3)c(=O)n12` (stereo not given), the Potency entry was “inactive”.
With `Cc1ccc(N2CC(Cc3ccccc3)N(C(=O)c3ccnn3C)CC2=O)cc1` (stereo not given) the entry was “inactive”; with `CN1CCN(C(=O)C(C)(C)Oc2nn(Cc3cccc(Cl)c3)c3ccccc23)CC1`, 70.8 µM (active); with `O=C(CCn1cccn1)N[C@@H]1CN(Cc2ccccc2)C[C@H]1CO`, “inactive”.
Take `COCCC(=O)N1CCC2(CCC2NC(=O)COC)CC1` (stereo not given): the Potency entry was “inactive”.
With `O=c1[nH]c(C2CCN(Cc3ccc(F)cc3)CC2)nn1Cc1ccccc1` the entry was “inactive”; with `Cc1nn(CCC#N)c(C)c1[C@@H]1C=C[C@@H](NS(=O)(=O)c2ccccc2)C1`, “inactive”; with `O=C([C@@H]1C[C@H](F)CN1S(=O)(=O)c1ccc(Cl)cc1)N1CCCCC1`, “inactive”.
With `CC(C)CNC(=O)C1Cn2cccc2C(=O)N1CC(C)C` (stereo not given), the Potency result was “inactive”.
The entry for `Cc1cc(C(=O)N2C[C@@H](COCC(N)=O)[C@H](c3ccncc3)C2)c(C)o1` is “inactive”; for `COC(=O)[C@@H]1Cc2c([nH]c3ccccc23)[C@H]2C[C@H](NCCNC(C)=O)C[C@@H](c3ccc(C)cc3)N21` it is 25.1 µM (active).
Consider `CC(C)CN1C(=O)c2cccn2CC1C(=O)NC1CCS(=O)(=O)C1` (stereo not given), for which the Potency entry was “inactive”.
Consider `CCc1nc(-c2c3n(c(=O)n(CC(=O)Nc4ccc(C)cc4)c2=O)CCCCC3)no1`, for which the Potency result is “inactive”.
Consider `COCCn1ncc(N2CCCC(CC(=O)Nc3ccc(C)cc3)C2)cc1=O` (stereo not given), for which the Potency entry is “inactive”.
On to `Cc1ccccc1CN1Cc2nc(NCc3ccncc3)ccc2OCC1=O`, for which the Potency was 89.1 µM (active).
Consider `COc1cccc([S+](=O)([O-])N2CCC(C(=O)N3CCC(N4CCOCC4=O)CC3)CC2)c1`, for which the Potency result was “inactive”.
Turning to `COc1cccc(Nc2n[nH]c(C(O)c3cccc(C(F)(F)F)c3)n2)c1` (stereo not given), the Potency is 79.4 µM (active).
As to `O=C(NCc1cccs1)c1nc(-c2cc(Cl)cc(Cl)c2)c2ccccn12`, the Potency result is “inactive”.
`CC(C)(Oc1nn(Cc2cccc(Cl)c2)c2ccccc12)C(=O)Nc1cccnc1`: the Potency was 35.5 µM (active).
On to `COCC1CN(C(=O)c2ccc(C#N)cc2)CC12CCOCC2` (stereo not given), for which the Potency result was “inactive”.
With `Cc1cc2cccc(-c3nc(C4CCOC4)nn3CC(=O)O)c2o1` (stereo not given), the Potency entry is “inactive”.
With `O=C1CC2(CCN(C(=O)C3CCN(C(=O)Cc4ccccn4)CC3)CC2)Oc2ccccc2N1`, the Potency entry was “inactive”.
Regarding `CCOc1ccc(C(=O)N2CCCC(c3noc(COC)n3)C2)cc1` (stereo not given), the Potency entry was “inactive”.
With `CC(C)(CC(=O)O)CC(=O)N[C@H]1CO[C@H]2[C@@H]1OC[C@@H]2Nc1nccc(-c2ccc3c(c2)OCO3)n1` the entry was “inactive”; with `O=C1NC2(Cc3ccccc31)CN(Cc1cscn1)C2`, “inactive”.
On to `O=[N+]([O-])c1cccc(-c2noc([C@@H]3C[C@@H](O)CN3Cc3cccnc3)n2)c1`, for which the Potency result was “inactive”.
Take `CC(C)CCN(C1CCOCC1)C1CCN(Cc2cccnc2)CC1`: the Potency result is “inactive”.
Take `CSc1ccc(-c2cccc(CN3CCC(N[S+](=O)([O-])c4cccs4)CC3)c2)cc1`: the Potency was 22.4 µM (active).
The entry for `Cc1ccc(-c2cc(C(=O)N3CCOCC3)c3cnn(C)c3n2)c(C)c1` is “inactive”.
On to `COCCNC(=O)C1COC2(CCN(C(=O)c3ccc(F)cc3)CC2)N1C(=O)c1ccccc1C` (stereo not given), for which the Potency result was “inactive”.
The figure for `COc1ccc2c(c1)CCc1c-2n[nH]c1C(=O)N1CCC(c2noc(COc3ccc(C)cc3)n2)CC1` is 22.4 µM (active); for `Cn1ncc2c(C(=O)NCc3ccccc3)cc(-c3ccc(C(F)(F)F)cc3)nc21` it is 79.4 µM (active).
Regarding `COc1ccc(C(=O)N2CCCC(C(=O)N3CCCC(c4nc5ccncc5[nH]4)C3)C2)cc1` (stereo not given), the Potency result was “inactive”.
As for `O=C(NCC1CC1)c1cn(C2CN(C(=O)Nc3ccccc3)C2)nn1`, the Potency result was “inactive”.
Turning to `CC(C)S(=O)(=O)N1CCC(c2nnc3n2CCNC3)CC1`, the Potency entry is “inactive”.
For the compound `COCCC1(NS(C)(=O)=O)CCN(C(=O)c2ccc(C#N)cc2)CC1`, the Potency entry is “inactive”.
With `COc1cccc(CN2Cc3nc(Nc4cccc(F)c4)ccc3OCC2=O)c1` the figure was 89.1 µM (active); with `CCNC(=O)N1C[C@@H]2OCC(=O)N(Cc3ccc(F)cc3)[C@@H]2C1`, “inactive”; with `CCC(=O)N1Cc2ccccc2CC2(CCCN2C)C1` (stereo not given), “inactive”.
As for `CN(C)C[C@@H]1CN(C)C[C@H]1NC(=O)c1ccnnc1`, the Potency result was “inactive”.
On to `CN1C(=O)[C@H]2CN(Cc3ccccc3Cl)C[C@H]2C1=O`, for which the Potency entry was “inactive”.
As for `CC(C)c1ccc(N2C(=O)N[C@@H]3CCN(C(=O)c4ccc(C(C)(C)C)cc4)[C@@H]3C2=O)cc1`, the Potency is 79.4 µM (active).
On to `CC1=C[C@@H](CC#N)[C@H](C(C)C)C[C@H]1CC(=O)N1CCN(C)CC1`, for which the Potency entry was “inactive”.
With `COc1cc(C)c(CN2CCN3C(=O)CNC(=O)C3C2)cc1C(C)C` (stereo not given) the entry was “inactive”.
As to `COc1cc(CN2CCC3(CC2)CC(O)CCO3)ccc1F` (stereo not given), the Potency result was “inactive”.
The entry for `O=C(c1ccoc1)N1CCC(Oc2ncccc2C(=O)N2CCOCC2)C1` (stereo not given) is “inactive”; for `CC(=O)NC1(C)CCN(Cc2cccc(-c3ccc(C(=O)c4ccccc4)cc3)c2)C1` (stereo not given) it is 39.8 µM (active).
As to `CN(CCc1cn[nH]c1)c1ccc(-c2nc(-c3ccccc3F)no2)cn1`, the Potency is 31.6 µM (active).
The entry for `O=C(O)C[C@@H]1CCN(C(=O)C2CCCCC2)C[C@@H]1CCN1CCN(c2ccccc2)CC1` is “inactive”; for `COCCN1C(=O)c2cccn2CC1CNC(=O)c1ccccc1F` (stereo not given) it is “inactive”.
As to `COc1ccccc1C(=O)NCC1COc2ncncc2C(=O)N1Cc1ccccc1` (stereo not given), the Potency result is “inactive”.
As to `Cc1cc(C)n(C2CN(c3cc(C4CC(O)C4)nc(C)n3)C2)n1` (stereo not given), the Potency entry is “inactive”.
The figure for `COc1ccc(CNC(=O)[C@@H]2Cc3cn(Cc4ccncc4)c4cccc(c34)[C@H](CC(C)C)N2)cc1` is 39.8 µM (active).
In the case of `COc1ccc(Cn2c(CN(C)S(C)(=O)=O)n[nH]c2=O)cc1`, the Potency result is “inactive”.
The entry for `CCOC(=O)N1CCC(N2CCN(Cc3ccccc3F)C(CCO)C2)CC1` (stereo not given) is “inactive”.
For `COCCNC(=O)C(C)[C@@H]1CC[C@@]2(C)CC[C@H](NC(=O)c3ccccc3)[C@@H](C)[C@@H]2[C@H]1O` (stereo not given in full), the Potency entry is “inactive”.
Regarding `c1cncc(-c2cnc([C@@H]3COCCN3Cc3cnc4ccccc4c3)[nH]2)c1`, the Potency result was “inactive”.
Take `CN(C)c1ccc(C(=O)N[C@H]2C[C@H]3C(=O)NC[C@@H](CCC(=O)N4CCc5ccccc54)N3C2)cc1`: the Potency entry is “inactive”.
Regarding `CS(=O)(=O)N1CCCN(C(=O)CN2CCCCCC2)CCNC(=O)CC1c1ccccc1` (stereo not given), the Potency entry is “inactive”.
On to `C=CCNC(=O)C(NC(=O)c1cccc(OC)c1)C1CCN(C(=O)c2ccccc2F)CC1` (stereo not given), for which the Potency entry was “inactive”.
